Test [1] concerns the target Thyrotropin receptor (Homo sapiens) (UniProt P16473). As to the kind of experiment: qHTS assay to identify small molecule agonists of the thyroid stimulating hormone receptor (TSHR) signaling pathway (AID 1224843; calls by dose curve; further: nearly all actives have a fitted effect of over 45% in size; further: potency means the concentration at half of the fitted maximal effect). The procedure, abridged: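 Agonist activity read as cAMP rise via d2/cryptate HTRF competition, 1 h room-temperature detection, in HEK293 cells expressing TSHR. Fifteen-point titrations, each run in triplicate, with a 30 min room-temperature incubation beforehand.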

Test [2] can be described thus: qHTS assay to identify small molecule agonists of the hypoxia (HIF-1) signaling pathway - cell viability counter screen (AID 1224844; calls by dose curve; further: nearly all actives have a fitted effect of over 50% in size). The procedure, abridged: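 Same wells as the HIF-1 reporter screen; ME-180 cells carrying HRE-bla, 17 hr treatment at 37C; CellTiter-Glo luminescence read after 30 min at room temperature.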
Test [3] is described as follows: qHTS assay to identify small molecule agonists of H2AX (AID 1224845; active means well fitted activation curve with a large enough effect in the signal ratio in the repeat runs, not every such curve was filed as active; the % refers to the signal ratio). The procedure, abridged:
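Phospho-H2AX Ser139 measured by HTRF (ex 320 nm; em 665 and 620 nm) after 24 hr antibody incubation. Compounds, 15 concentrations, 0.76% DMSO, were applied to CHO-K1 cells for 3hr at 37C before lysis.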
(Quantitative high-throughput screening tests each substance at several concentrations.)

A short description of test [4]: qHTS assay to identify small molecule agonists of H2AX - cell viability counter screen (AID 1224847; calls by dose curve; further: top concentration of the series differs between compounds; nearly all actives have a fitted effect of over 30% in size). The method, boiled down:
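Cytotoxicity counter screen in wild-type CHO-K1 cells: a 3 hr compound treatment at 37C across 15 concentrations, followed by CellTiter-Glo luminescence to gauge viable cells.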

The nature of test [5]: qHTS assay to identify small molecule antagonists of the estrogen related receptor (ERR) signaling pathway from Tox21 library (AID 1224848). Further: nearly all actives have a fitted effect of over 50% in size. Further: potency means the concentration at half of the fitted maximal effect. The procedure, abridged: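 Luciferase luminescence (ONE-Glo, 30 min room temperature) was the read-out. Cells of the NTP-supplied ERR line, 2,000 per well, were given 6 h at 37 C before compound addition in DMSO and 18 h exposure at 37 C.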

Test [6] is described as follows: qHTS assay to identify small molecule agonists of the estrogen related receptor (ERR) signaling pathway from Tox21 library (AID 1224849; calls by dose curve; further: nearly all actives have a fitted effect of over 15% in size). The note with it: ERR reporter cell line, ONE-Glo luciferase, 18 h; at 92.4 µM (top of the series) unless noted. The procedure, abridged:
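Reporter cells (ERR, NTP source) treated with Tox21 10K compounds 18 h, 37 C. Readout: ONE-Glo luminescence, 30 min RT.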

Test [7] in a line: qHTS RealTime-Glo MT Cell Viability Assay in HepG2 cells - 24 hour (AID 1224867). Further: nearly all actives have a fitted effect of over 50% in size. The method, boiled down:
(§1)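 Luminescence read-out: viable HepG2 cells reduce a prosubstrate to a NanoLuc substrate, giving a signal proportional to live cell number. Reads taken at 0, 8, 16, 24, 32 and 40 h of compound exposure at 37 C.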

Test [8] can be described thus: qHTS RealTime-Glo MT Cell Viability Assay in HEK293 cells - 32 hour (AID 1224868). Further: nearly all actives have a fitted effect of over 50% in size. Further: potency means the concentration at half of the fitted maximal effect. The procedure, abridged:
(§2)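 Nonlytic real-time viability readout: viable cells convert prosubstrate to NanoLuc substrate, giving luminescence proportional to live cell number. HEK293, 600 cells/well, compound added after 5 h, continuous culture at 37 C.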

A short description of test [9]: A CellTox Green Cytotoxicity Assay to monitor cytotoxicity in HEK293 cells - 0 hour (AID 1224869). Further: nearly all actives have a fitted effect of over 50% in size. The procedure, abridged: (§3)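 Homogeneous no-lysis format: HEK293 cell suspension mixed with CellTox Green reagent, seeded, incubated 5 h at 37 C/5% CO2, then dosed by pintool with compound in DMSO.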
Test [10] in a line: qHTS RealTime-Glo MT Cell Viability Assay in HepG2 cells - 40 hour (AID 1224870). Further: nearly all actives have a fitted effect of over 50% in size. The method, boiled down: (§4)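 Real-time viability: cells seeded at 600 per well together with NanoLuc and cell-permeant prosubstrate, compounds added after 5 h incubation. Luminescence tracked at 0, 8, 16, 24, 32 and 40 h of exposure.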
A short description of test [11]: A CellTox Green Cytotoxicity Assay to monitor cytotoxicity in HEK293 cells - 40 hour (AID 1224871). Further: nearly all actives have a fitted effect of over 45% in size. Further: potency means the concentration at half of the fitted maximal effect. The procedure, abridged:
as §3

Test [12] in a line: qHTS RealTime-Glo MT Cell Viability Assay in HEK293 cells - 16 hour (AID 1224872). Further: nearly all actives have a fitted effect of over 50% in size. Further: potency means the concentration at half of the fitted maximal effect. The procedure, abridged:
as §2

A short description of test [13]: qHTS RealTime-Glo MT Cell Viability Assay in HepG2 cells - 8 hour (AID 1224873). Further: nearly all actives have a fitted effect of over 55% in size. The procedure, abridged: as §4
The nature of test [14]: qHTS RealTime-Glo MT Cell Viability Assay in HEK293 cells - 40 hour (AID 1224874). Further: nearly all actives have a fitted effect of over 50% in size. Further: potency means the concentration at half of the fitted maximal effect. The following applies: RealTime-Glo luminescence; max response: hits give low values. The procedure, abridged:
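Measured as luminescence from the same continuously cultured HEK293 wells at successive time points (0, 8, 16, 24, 32, 40 h) after compound addition. Reagent present from seeding; dosing at 5 h; incubation 37 C.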

A short description of test [15]: A CellTox Green Cytotoxicity Assay to monitor cytotoxicity in HepG2 cells - 16 hour (AID 1224876). Further: nearly all actives have a fitted effect of over 45% in size. The method, boiled down:
(§5)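 Fluorescent DNA-binding dye, 600 HepG2 cells/well, 5 h preincubation then compound in DMSO; same plates read at 0–40 h, 37 C.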

The nature of test [16]: A CellTox Green Cytotoxicity Assay to monitor cytotoxicity in HepG2 cells - 24 hour (AID 1224878). Further: nearly all actives have a fitted effect of over 45% in size. The method, boiled down:
as §5

Test [17] in a line: qHTS assay to identify small molecule agonists of the hypoxia (HIF-1) signaling pathway (AID 1224846; active means well fitted activation curve with a large enough effect in the signal ratio in the repeat runs, not every such curve was filed as active; the % refers to the signal ratio). The method, boiled down: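 In ME-180 cells bearing an HRE-bla construct, 17 h treatment with DMSO-dissolved compounds at 37C was followed by CCF4-AM loading to quantify reporter induction.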
Test [18] in a line: A CellTox Green Cytotoxicity Assay to monitor cytotoxicity in HEK293 cells - 24 hour (AID 1224875). Further: nearly all actives have a fitted effect of over 45% in size. The method, boiled down:
as §3

Test [19] is described as follows: qHTS RealTime-Glo MT Cell Viability Assay in HepG2 cells - 32 hour (AID 1224877). Further: nearly all actives have a fitted effect of over 55% in size. The procedure, abridged: as §1
Test [20] is described as follows: A CellTox Green Cytotoxicity Assay to monitor cytotoxicity in HepG2 cells - 40 hour (AID 1224879). Further: nearly all actives have a fitted effect of over 40% in size. Further: potency means the concentration at half of the fitted maximal effect. The method, boiled down: as §5

Unmarked numbers belong to inactive results. Results filed as inconclusive are left out. Activity calls are given as the source filed them. Unless noted, the call rests on the fitted dose curve; in most records, active means well fitted curve in the direction sought with a large enough effect in the repeat runs; inconclusive means weak or mixed curves; inactive means no such curve, though single readings can be large; an effect the other way counts as inactive or inconclusive.
On the % scale 0 is the no-effect control and ±100 the full control effect.

Sequence of Thyrotropin receptor (Homo sapiens) (P16473 whole entry, looked up): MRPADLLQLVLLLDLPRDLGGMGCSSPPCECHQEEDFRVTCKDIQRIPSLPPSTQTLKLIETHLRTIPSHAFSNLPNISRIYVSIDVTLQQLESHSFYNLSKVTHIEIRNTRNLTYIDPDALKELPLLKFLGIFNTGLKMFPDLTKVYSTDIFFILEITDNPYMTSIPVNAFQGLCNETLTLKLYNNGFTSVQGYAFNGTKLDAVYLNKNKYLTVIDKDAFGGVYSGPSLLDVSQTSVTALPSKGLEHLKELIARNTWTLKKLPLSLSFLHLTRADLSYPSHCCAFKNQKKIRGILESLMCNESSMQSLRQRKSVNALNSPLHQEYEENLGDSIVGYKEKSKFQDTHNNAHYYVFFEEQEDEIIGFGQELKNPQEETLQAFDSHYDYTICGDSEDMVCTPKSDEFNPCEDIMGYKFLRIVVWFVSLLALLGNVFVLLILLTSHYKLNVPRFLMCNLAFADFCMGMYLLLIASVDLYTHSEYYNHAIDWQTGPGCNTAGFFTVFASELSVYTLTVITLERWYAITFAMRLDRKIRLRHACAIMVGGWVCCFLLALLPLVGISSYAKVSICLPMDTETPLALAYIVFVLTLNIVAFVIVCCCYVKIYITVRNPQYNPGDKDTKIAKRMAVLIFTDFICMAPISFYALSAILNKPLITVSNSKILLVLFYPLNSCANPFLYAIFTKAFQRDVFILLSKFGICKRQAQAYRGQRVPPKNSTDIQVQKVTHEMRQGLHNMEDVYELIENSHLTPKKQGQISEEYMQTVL

As to `S=C=NCc1ccccc1`, the Potency result in test [1], in test [2], in [3], in test [4], in test [5] and in [7] was “inactive” throughout. The Potency entry in test [9], in [10], in test [13], in test [15] and in test [16] was “inactive” in each case. Moreover, in [6], the activity change, positive = activation is -18.1%. Also, the Potency in test [8] was 44.1 µM (active); in [11] it was 55.5 µM (active); in test [12], 24.8 µM (active); in test [14], 44.1 µM (active).
Regarding `CCCCC(CC)COP(=O)(Oc1ccccc1)Oc1ccccc1` (stereo not drawn), the Potency in test [1] is 27.3 µM (active). Besides, the Potency result in [2], in [3], in test [7], in test [8], in test [9] and in test [10] was “inactive” each time. Besides, the Potency entry in test [11], in [12], in test [13], in test [18], in [19] and in test [16] was “inactive” in each case. For the same molecule, in test [20], the Potency result was “inactive”. Moreover, the outcome in test [17] was inactive. Besides, in test [14], the max response was -24.3%.
Turning to `ClC=C(Cl)Cl`, the Potency result in test [1], in test [2], in test [4], in [5], in test [8] and in test [9] was “inactive” in each case. Further, the Potency result in test [10], in test [11], in test [12], in test [13], in test [18] and in test [15] was “inactive” throughout. Also, the Potency entry in test [19], in test [16] and in test [20] was “inactive” each time. For the same molecule, the call in test [17] was inactive. Moreover, in [6], the activity change, positive = activation was -0.0629%. In addition, the max response in test [14] was 18.6%.
In the case of `CC[C@H]1C[C@H]2[C@@H]3CCC4=CC(=O)CC[C@@H]4[C@H]3CC[C@]2(C)[C@H]1O`, the Potency result in test [1], in test [2], in test [4], in test [7], in [9] and in [10] was “inactive” in each case. For the same molecule, the Potency entry in test [13], in test [18], in [15] and in test [19] was “inactive” throughout. Also, the result in test [17] was inactive. Also, the Potency in test [5] was 29.8 µM (active); in [14], 23.9 µM (active); in test [20], 21.3 µM (active). In addition, the activity change, positive = activation in [6] was -38.2% [at 42.5 µM].
`CCCCCCC#N`: the Potency entry in test [1], in test [2], in test [3], in test [4], in test [8] and in [9] was “inactive” throughout. The Potency result in test [10], in test [11], in [12], in test [13], in test [18] and in test [15] was “inactive” in each case. The Potency entry in test [19], in test [16] and in test [20] was “inactive” throughout. Further, the molecule was called inactive in [17]. Moreover, in [14], the max response is 1.28%.
Consider `Clc1ccc(C(OCCN2CCCCC2)c2ccccc2)cc1` (stereo not drawn), for which the Potency entry in test [1], in test [4], in test [7], in test [9], in [13] and in [19] was “inactive” in each case. Besides, the molecule was classed as inactive in [17]. Moreover, the activity change, positive = activation in test [6] was -17.2% [at 42.5 µM].
Turning to `CCOC(=O)C(Cl)C(C)=O` (stereo not drawn), the Potency result in [1], in test [3], in [4], in test [8], in [9] and in test [10] was “inactive” in each case. In addition, the Potency result in [11], in [12], in test [18], in [15], in test [19] and in [16] was “inactive” throughout. For the same molecule, in [17], the molecule was classed as inactive. The max response in test [14] was -9.27%. Besides, the Potency in test [20] was 24.8 µM (active).
Consider `Nc1nc(=S)[nH][nH]1`, for which the Potency result in test [2], in test [3], in test [4], in test [5], in test [7] and in [8] was “inactive” throughout. The Potency entry in test [9], in [10], in test [11], in test [12], in test [13] and in [18] was “inactive” each time. The Potency result in [19], in test [16] and in test [20] was “inactive” in each case. Further, in test [17], the call was inactive. Moreover, the activity change, positive = activation in [6] was 4.5%. Further, the max response in [14] is 1.62%.

These data come from PubChem BioAssay (Tox21).
